The subject of assay [1] is Plasmodium falciparum Sir2 (PF13_0152, Sir2A). Nature of the assay: Plasmodium falciparum Sir2A binding compounds – biochemical, small-molecule microarray, 635 nm fluorescence, primary screen (AID 1098).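 Further: score merges spot fluorescence intensity with its signal-to-noise ratio.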 As to conditions: fluorescence 635 nm, higher = more signal.
The nature of assay [2]: probe aDKK1 binding to arrayed compounds – biochemical, biotinylated probe, 635/667 nm fluorescence, primary screen (AID 1099).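 Further: score merges 667nm spot fluorescence with signal to noise across triplicate slides; reference of the scale not given here.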 As to conditions: small-molecule microarray, higher = more signal.
A short description of assay [3]: probe aCHRDL2 binding to arrayed compounds – biochemical, biotinylated probe, 635/667 nm fluorescence, primary screen (AID 1100). Particulars: small-molecule microarray, higher = more signal.
Assay [4] is described as follows: change in splice reporter luminescence, either direction, cell-based, HEK293, spliceosome inhibition project, primary screen (AID 1101).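 Further: HEK293 cells carrying a splicing-competent luciferase reporter gene; test concentration not given here.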 Particulars: HEK293 splicing luciferase reporter, 24 h, higher = more signal, called active from +8 up or from −8 down. (In a reporter assay the amount or activity of a reporter protein is the signal.)
Assay [5] addresses Fibroblast growth factor 10 (Homo sapiens) (UniProt O15520). Nature of the assay: compounds binding fibroblast growth factor 10 – biochemical, small-molecule microarray, 635 nm fluorescence, primary screen (AID 1102). Particulars: FGF10 binding, fluorescence 635 nm, higher = more signal.
Assay [6] has as its system glycogen synthase kinase-3 (GSK3A per assay name; protocol says GSK3B). Nature of the assay: compounds binding glycogen synthase kinase-3 – biochemical, small-molecule microarray, 635 nm fluorescence, GSK3A, primary screen (AID 1103). Further: the record names both GSK3A and GSK3B. As to conditions: fluorescence 635 nm, higher = more signal.
Assay [7] deals with Epidermal growth factor receptor (Homo sapiens) (UniProt P00533). Put plainly: compounds binding epidermal growth factor receptor – biochemical, small-molecule microarray, 635 nm fluorescence, primary screen (AID 1104).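 Further: score merges 667 nm emission intensity with spot signal to noise over triplicate slides.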 As to conditions: EGFR binding, higher = more signal.
Epidermal growth factor receptor (Homo sapiens), sequence (P00533 whole entry, looked up): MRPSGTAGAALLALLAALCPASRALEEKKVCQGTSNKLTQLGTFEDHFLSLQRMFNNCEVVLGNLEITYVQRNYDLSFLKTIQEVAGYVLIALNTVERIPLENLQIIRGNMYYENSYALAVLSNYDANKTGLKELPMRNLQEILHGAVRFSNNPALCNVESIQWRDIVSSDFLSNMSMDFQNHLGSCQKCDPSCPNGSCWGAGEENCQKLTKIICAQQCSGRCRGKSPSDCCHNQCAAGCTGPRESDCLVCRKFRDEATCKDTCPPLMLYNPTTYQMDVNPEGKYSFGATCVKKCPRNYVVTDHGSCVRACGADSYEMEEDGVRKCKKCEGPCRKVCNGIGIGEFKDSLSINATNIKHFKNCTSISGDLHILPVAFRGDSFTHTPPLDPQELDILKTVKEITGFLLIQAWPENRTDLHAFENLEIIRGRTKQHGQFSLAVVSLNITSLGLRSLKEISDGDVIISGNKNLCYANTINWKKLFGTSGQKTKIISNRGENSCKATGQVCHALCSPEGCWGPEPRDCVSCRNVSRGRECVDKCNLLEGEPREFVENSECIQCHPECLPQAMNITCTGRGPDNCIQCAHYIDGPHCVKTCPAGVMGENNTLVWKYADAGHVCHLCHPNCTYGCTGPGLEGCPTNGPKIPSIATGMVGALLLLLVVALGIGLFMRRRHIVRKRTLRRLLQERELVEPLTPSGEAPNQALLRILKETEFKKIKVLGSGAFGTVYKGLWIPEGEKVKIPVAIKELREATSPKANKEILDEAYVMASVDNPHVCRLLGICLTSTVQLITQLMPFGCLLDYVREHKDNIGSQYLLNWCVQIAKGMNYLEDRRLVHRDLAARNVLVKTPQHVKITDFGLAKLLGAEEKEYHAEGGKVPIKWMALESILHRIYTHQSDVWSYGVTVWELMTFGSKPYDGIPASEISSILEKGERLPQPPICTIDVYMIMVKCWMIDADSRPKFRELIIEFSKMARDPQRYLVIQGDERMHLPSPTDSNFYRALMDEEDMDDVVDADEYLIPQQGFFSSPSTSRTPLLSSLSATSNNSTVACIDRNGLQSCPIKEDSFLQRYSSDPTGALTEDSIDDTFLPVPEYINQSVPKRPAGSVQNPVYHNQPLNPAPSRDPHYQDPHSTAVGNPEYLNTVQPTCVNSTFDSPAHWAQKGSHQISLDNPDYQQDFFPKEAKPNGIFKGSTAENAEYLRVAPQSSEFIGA
Assay [8] concerns the target Follistatin-related protein 3 (Homo sapiens) (UniProt O95633). Nature of the assay: compounds binding follistatin-related protein 3 – biochemical, small-molecule microarray, 635 nm fluorescence, primary screen (AID 1105).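 Further: score merges emission near 667 nm and signal to noise per printed spot across three slides.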 Particulars: FSTL3 binding, higher = more signal.
The target in assay [9] is Dickkopf-related protein 1 (Homo sapiens) (UniProt O94907). Put plainly: small molecules binding DKK1 protein – biochemical, small-molecule microarray, 635 nm fluorescence scan, primary screen (AID 1106).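 Further: score merges emission near 667 nm with signal to noise over three replicate slides.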 Particulars: higher = more signal.
Dickkopf-related protein 1 (Homo sapiens), sequence (O94907 whole entry, looked up): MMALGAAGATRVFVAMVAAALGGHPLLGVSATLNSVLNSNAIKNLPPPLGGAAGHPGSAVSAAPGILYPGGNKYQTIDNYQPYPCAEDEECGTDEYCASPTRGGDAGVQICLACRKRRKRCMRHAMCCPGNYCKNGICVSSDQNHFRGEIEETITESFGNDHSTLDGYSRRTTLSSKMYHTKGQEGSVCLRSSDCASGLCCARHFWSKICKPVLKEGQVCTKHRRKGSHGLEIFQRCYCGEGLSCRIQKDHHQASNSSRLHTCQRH
Assay [10] deals with Inhibin beta A chain (activin A). Put plainly: small molecules binding activin A – biochemical, small-molecule microarray, 635 nm fluorescence scan, primary screen (AID 1107).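 Further: mouse activin A protein probed at 4.33 µg/mL on printed slides; score merges bound-protein fluorescence near 667 nm with spot signal-to-noise.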 Particulars: INHBA, higher = more signal.

The values below come from PubChem BioAssay.

The source made the active and inactive calls.

Follistatin-related protein 3 (Homo sapiens), sequence (O95633 whole entry, looked up): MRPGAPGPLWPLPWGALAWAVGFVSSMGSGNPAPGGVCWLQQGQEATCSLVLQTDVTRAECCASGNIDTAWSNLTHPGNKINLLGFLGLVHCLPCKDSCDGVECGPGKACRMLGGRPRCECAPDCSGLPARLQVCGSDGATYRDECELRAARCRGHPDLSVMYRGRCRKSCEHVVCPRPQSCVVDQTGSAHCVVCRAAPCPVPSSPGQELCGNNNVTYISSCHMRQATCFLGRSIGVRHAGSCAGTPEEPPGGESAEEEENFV
Fibroblast growth factor 10 (Homo sapiens), sequence (O15520 whole entry, looked up): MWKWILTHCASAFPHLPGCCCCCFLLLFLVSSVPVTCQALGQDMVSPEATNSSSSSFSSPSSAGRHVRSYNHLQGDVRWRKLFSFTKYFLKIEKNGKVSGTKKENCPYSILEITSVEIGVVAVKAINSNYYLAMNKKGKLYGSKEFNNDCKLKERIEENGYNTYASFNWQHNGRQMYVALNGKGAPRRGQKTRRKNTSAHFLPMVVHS

For the compound `Cc1ccc(C(C)CC(O)C2C=CC3C(=O)N(c4ccccc4)C(=O)C3N2Nc2ccc(C(C)C)cc2)o1` (stereo not given), the composite z-score in assay [1] was 0.938; in assay [2], 1.14; in assay [3], 1.37; in [5], 0.545; in [6] it was 0.777; in assay [7], 0.17. The figures for the composite z-score in assay [8], in assay [9] and in [10] were 0.679, -0.252 and 1.13, respectively. Also, in assay [4], the z-score was 1.46 (inactive).

Take `CON(C)C(=O)C=C1C[C@@H](c2cccc(Cl)c2)O[C@@H](c2cccc(Cl)c2)O1`: the composite z-score in assay [1] is 1; in [2], 0.0204; in assay [3], -0.126; in assay [5] it was -0.148; in assay [6], 0.846; in [7] it was -0.185. Also, the composite z-score in [8] came to 0.243; in assay [9], 0.484; in [10], 0.9. Also, the z-score in assay [4] is -1.16 (inactive).

As to `COC(=O)[C@@]1(Cc2ccc(OC)cc2)[C@H]2c3cc(C(=O)N(C)C)n(CCc4c[nH]c5ccc(O)cc45)c3C[C@H]2CN1C(=O)c1ccccc1`, the composite z-score worked out at 1.06 in assay [1]; 1.43 in assay [2]; 0.984 in assay [3]; 0.934 in [5]; 1.12 in [6]; 0.562 in assay [7]. For the same compound, the results for the composite z-score in [8], in assay [9] and in assay [10] were 1.23, -0.509 and 1.26, respectively. For the same compound, the z-score in [4] was -1.65 (inactive).

For `CC(C)C(O)C1C=CC2C(=O)N(C)C(=O)C2N1N(c1ccccc1)c1ccccc1` (stereo not given), the composite z-score was 1.09 in assay [1]; 0.185 in assay [2]; 0.972 in [3]; -0.879 in assay [5]; -1.5 in assay [6]; -0.381 in assay [7]. For the same compound, the composite z-score is -0.49 in [8], -1.07 in assay [9] and 1.7 in [10]. For the same compound, in assay [4], the z-score is 1.06 (inactive).

For `C[N+](C)(C)CCCC[C@@H]1NC(=O)[C@@H]2C[C@H](C(=O)O)[C@H](c3ccc(O)cc3)N2C1=O`, the composite z-score in [1] is -0.72; in assay [2], 0.0476; in assay [3], 0.937; in assay [5] it was -1.57; in [6], -1.32; in assay [7], -1.04. Further, the values for the composite z-score in [8], in [9] and in assay [10] were 0.0994, -0.0081 and 0.614, respectively. For the same compound, the z-score in [4] was 0.116 (inactive).

For the compound `CC(C)(C)OC(=O)CC[C@]1(C(=O)NCCN2CCOCC2)N=C(c2ccc(OCCCO)cc2)O[C@H]1c1ccccc1`, the composite z-score in assay [1] is 1; in assay [2], 0.214; in assay [3] it was 0.93; in [5], -0.426; in [6], -1.04; in [7], -0.174. Also, the composite z-score is -0.713 in assay [8], -1.02 in assay [9] and 0.992 in [10]. Further, in assay [4], the z-score was 0.66 (inactive).

Take `[N-]=[N+]=NCc1ccccc1C[C@@]1(C(N)=O)N=C(c2ccc(OCCCO)cc2)O[C@@H]1c1ccccc1CN=[N+]=[N-]`: the composite z-score is 0.448 in [1]; 1.09 in assay [2]; 0.378 in assay [3]; 1.26 in assay [5]; 0.989 in [6]; -0.238 in [7]. Besides, the composite z-score was 0.165 in assay [8], 0.0137 in [9] and 0.764 in assay [10]. Besides, the z-score in [4] was 0.515 (inactive).

Regarding `O=C1O[C@@H](c2ccccc2)[C@@H](c2ccccc2)N2[C@@H](c3ccccc3OCCO)[C@]3(C(=O)Nc4ccc(C#CCCO)cc43)[C@@H](C(=O)N3CCN(c4ncccn4)CC3)[C@H]12`, the composite z-score is 0.879 in assay [1]; -0.0415 in assay [2]; 0.225 in assay [3]; 0.376 in assay [5]; 0.649 in assay [6]; -0.022 in [7]. Besides, the values for the composite z-score in [8], in [9] and in assay [10] were 0.315, 0.464 and -0.055, respectively. In [4], the z-score is -1.09 (inactive).

`COC(=O)C1(Cc2ccccc2)C=C2C(=C(C(C)C)C(=O)C2C)CN1` (stereo not given): the composite z-score was -1.21 in [1]; 1.34 in assay [2]; 1.36 in assay [3]; -0.713 in assay [5]; -1.51 in assay [6]; -0.449 in [7]. The composite z-score in [8] is -0.482; in assay [9], -1.41; in [10], 1.35. Further, in assay [4], the z-score was 1.62 (inactive).

`CC(C)OC(=O)CC(=O)CC(O)c1cccc(C#N)c1` (stereo not given): the composite z-score in assay [1] turned out to be 0.431; in [2], 0.662; in assay [3] it was 1.04; in assay [5] it was 0.632; in [6], 0.646; in [7] it was 0.23. Also, the results for the composite z-score in assay [8], in [9] and in assay [10] were 0.74, -0.618 and 0.964, respectively. For the same compound, the z-score in assay [4] was -1.69 (inactive).

Consider `CO[C@H]1O[C@H](CO)[C@@H](OC(=O)Nc2ccc(Oc3ccccc3)cc2)[C@H](OC(=O)Nc2ccccc2-c2ccccc2)[C@@H]1OC(=O)Nc1ccccc1-c1ccccc1`, for which the composite z-score in [1] was found to be 1.31; in assay [2] it was 0.686; in [3], 0.609; in assay [5] it was 0.959; in assay [6], 1.15; in assay [7], 0.223. Further, the composite z-score in assay [8] is 0.787; in assay [9], 0.338; in [10] it was 0.586. For the same compound, in [4], the z-score was -1.52 (inactive).

`CO[C@H]1O[C@H](CO)[C@@H](OC(=O)Nc2ccc(C(F)(F)F)cc2)[C@H](OC(=O)Nc2ccc3c(c2)OCO3)[C@H]1OC(=O)Nc1ccc2c(c1)OCO2`: the composite z-score in assay [1] was 1.5; in assay [2], 0.517; in assay [3], 0.63; in [5] it was 0.844; in [6], 1.28; in assay [7], -0.279. Moreover, the figures for the composite z-score in assay [8], in [9] and in assay [10] were 0.871, 0.214 and 0.483, respectively. Also, in assay [4], the z-score was -0.412 (inactive).

In the case of `CCCNC(=O)[C@@]1(c2ccc([N+](=O)[O-])cc2)CC(=O)N(C2CCCCC2)[C@@H]1c1ccc(CO)cc1I`, the composite z-score in [1] was found to be 1.51; in assay [2], 0.57; in assay [3], 0.796; in [5], 0.841; in assay [6], 0.705; in [7], 0.297. Further, the results for the composite z-score in assay [8], in assay [9] and in assay [10] were 0.532, 0.214 and -0.406, respectively. For the same compound, the z-score in [4] was -0.68 (inactive).

In the case of `CN(C)CCCNC(=O)[C@@H]1c2ccccc2C(=O)N(CC23CC4CC(CC(C4)C2)C3)[C@H]1c1ccc(CO)cc1`, the composite z-score is 1.15 in assay [1]; -0.46 in assay [2]; 0.296 in assay [3]; 1.17 in assay [5]; 0.98 in assay [6]; 0.425 in assay [7]. The composite z-score in assay [8] was 1.15; in assay [9] it was 0.872; in [10], -0.111. Further, the z-score in assay [4] was -0.751 (inactive).

With `O=C1NC(=O)C2C1C=CC(C(O)c1cc(C(F)(F)F)cc(C(F)(F)F)c1)N2Nc1ccc(Cl)cc1Cl` (stereo not given), the composite z-score in assay [1] is 0.314; in [2], 0.853; in assay [3], 0.824; in [5], 0.336; in assay [6], -0.514; in [7], -0.66. For the same compound, the composite z-score is -0.0146 in assay [8], -0.953 in [9] and 0.701 in [10]. In assay [4], the z-score was 0.916 (inactive).

Turning to `COc1ccccc1CN1C(=O)c2ccccc2[C@@H](C(=O)NC(C)C)[C@@H]1c1ccc(CO)cc1`, the composite z-score amounted to 0.567 in [1]; 0.711 in [2]; 0.756 in assay [3]; 1.33 in assay [5]; 1.23 in [6]; 0.754 in assay [7]. The composite z-score worked out at 1.24 in assay [8], 0.673 in assay [9] and 0.93 in [10]. In addition, in assay [4], the z-score is 0.011 (inactive).
